In all, about 5,500 compounds went through this assay and about 2,000 (36%) were called active. Not shown: some 18% with an inconclusive outcome. Rule as the data show it: active = normalized growth mostly below about 0.91 (no sharp cut-off); inconclusive = no clear call, values can overlap the other calls; inactive = mostly above about 0.92. The list shows a part of the results.
Assay: chemical genetic growth profiling, strain panel (AID 1159580);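 also: tested at 20 µM; growth read once vehicle control cultures reached saturation at 30 °C; 1 = growth at the plate median or of vehicle wells; lower values mean less growth of the strain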
Conditions: growth OD

Measured: normalized growth

OC(CCN1CCCC1)(c1ccccc1)C1CCCCC1 (centres undefined)
inactive: S. cerevisiae deletion strains, locus YJR043C, strain POL32, stronger effect = lower value 1.01 | S. cerevisiae deletion strains, locus YJR066W, strain TOR1, stronger effect = lower value 0.973 | S. cerevisiae deletion strains, locus YKL009W, strain mrt4, stronger effect = lower value 0.977 | S. cerevisiae deletion strains, locus YKL068W, stronger effect = lower value 0.985 | S. cerevisiae deletion strains, locus YKL085W, strain MDH1 (second series), stronger effect = lower value 0.977 | S. cerevisiae deletion strains, locus YKL085W, strain MDH1, stronger effect = lower value 0.977 | S. cerevisiae deletion strains, locus YKL160W, strain elf1, stronger effect = lower value 0.975 | S. cerevisiae deletion strains, locus YKL190W, strain CNB1, stronger effect = lower value 0.996 | S. cerevisiae deletion strains, locus YKR001C, strain vps1, stronger effect = lower value 0.985 | S. cerevisiae deletion strains, locus YKR026C, strain gcn3, stronger effect = lower value 0.986 | S. cerevisiae deletion strains, locus YKR091W, strain srl3, stronger effect = lower value 0.992 | S. cerevisiae deletion strains, locus YLL001W, strain dnm1, stronger effect = lower value 0.956 | S. cerevisiae deletion strains, locus YLL026W, stronger effect = lower value 0.974 | S. cerevisiae deletion strains, locus YLL041C, strain sdh2, stronger effect = lower value 0.988 | S. cerevisiae deletion strains, locus YLR027C, strain aat2, stronger effect = lower value 0.969 | S. cerevisiae deletion strains, locus YLR039C, strain RIC1, stronger effect = lower value 1.05 | S. cerevisiae deletion strains, locus YLR058C, strain SHM2, stronger effect = lower value 0.994 | S. cerevisiae deletion strains, locus YLR102C, strain apc9, stronger effect = lower value 0.972 | S. cerevisiae deletion strains, locus YLR113W, strain HOG1, stronger effect = lower value 1 | S. cerevisiae deletion strains, locus YLR221C, strain rsa3, stronger effect = lower value 0.995 | S. cerevisiae deletion strains, locus YLR258W, strain gsy2, stronger effect = lower value 1 | S. cerevisiae deletion strains, locus YLR262C, strain YPT6 (second series), stronger effect = lower value 0.998 | S. cerevisiae deletion strains, locus YLR262C, strain YPT6, stronger effect = lower value 1.07 | S. cerevisiae deletion strains, locus YLR268W, strain sec22, stronger effect = lower value 0.946 | S. cerevisiae deletion strains, locus YLR320W, strain mms22, stronger effect = lower value 0.968 | S. cerevisiae deletion strains, locus YLR330W, strain CHS5, stronger effect = lower value 0.992 | S. cerevisiae deletion strains, locus YLR342W, strain FKS1 (second series), stronger effect = lower value 0.992 | S. cerevisiae deletion strains, locus YLR342W, strain FKS1, stronger effect = lower value 0.963 | S. cerevisiae deletion strains, locus YLR357W, strain rsc2, stronger effect = lower value 0.973 | S. cerevisiae deletion strains, locus YLR370C, strain arc18, stronger effect = lower value 0.972 | S. cerevisiae deletion strains, locus YLR371W, strain rom2, stronger effect = lower value 0.958 | S. cerevisiae deletion strains, locus YLR384C, strain iki3, stronger effect = lower value 0.969 | S. cerevisiae deletion strains, locus YLR418C, strain cdc73, stronger effect = lower value 0.957 | S. cerevisiae deletion strains, locus YML016C, strain PPZ1, stronger effect = lower value 0.991 | S. cerevisiae deletion strains, locus YML032C, strain rad52, stronger effect = lower value 0.97 | S. cerevisiae deletion strains, locus YML120C, strain ndi1, stronger effect = lower value 0.972 | S. cerevisiae deletion strains, locus YML124C, strain tub3, stronger effect = lower value 0.983 | S. cerevisiae deletion strains, locus YMR058W, strain fet3, stronger effect = lower value 0.981 | S. cerevisiae deletion strains, locus YMR078C, strain ctf18, stronger effect = lower value 0.966 | S. cerevisiae deletion strains, locus YMR125W, strain sto1, stronger effect = lower value 1 | S. cerevisiae deletion strains, locus YMR129W, stronger effect = lower value 0.99 | S. cerevisiae deletion strains, locus YMR205C, strain PFK2, stronger effect = lower value 0.985 | S. cerevisiae deletion strains, locus YMR223W, strain ubp8, stronger effect = lower value 0.999 | S. cerevisiae deletion strains, locus YMR231W, strain pep5, stronger effect = lower value 1 | S. cerevisiae deletion strains, locus YMR263W, strain SAP30, stronger effect = lower value 1 | S. cerevisiae deletion strains, locus YMR307W, strain GAS1, stronger effect = lower value 0.991 | S. cerevisiae deletion strains, locus YNL067W, strain RPL9B, stronger effect = lower value 0.998 | S. cerevisiae deletion strains, locus YNL071W, strain lat1, stronger effect = lower value 1.01 | S. cerevisiae deletion strains, locus YNL128W, strain TEP1, stronger effect = lower value 0.982 | S. cerevisiae deletion strains, locus YNL183C, strain NPR1, stronger effect = lower value 0.989 | S. cerevisiae deletion strains, locus YNL209W, strain ssb2, stronger effect = lower value 0.993 | S. cerevisiae deletion strains, locus YNL233W, strain BNI4, stronger effect = lower value 1.01 | S. cerevisiae deletion strains, locus YNL248C, strain rpa49, stronger effect = lower value 1.01 | S. cerevisiae deletion strains, locus YNL250W, strain rad50, stronger effect = lower value 0.967 | S. cerevisiae deletion strains, locus YNL271C, strain bni1, stronger effect = lower value 0.987 | S. cerevisiae deletion strains, locus YNL298W, strain CLA4, stronger effect = lower value 0.97 | S. cerevisiae deletion strains, locus YNL307C, strain MCK1, stronger effect = lower value 0.976 | S. cerevisiae deletion strains, locus YNL322C, strain KRE1 (second series), stronger effect = lower value 0.981 | S. cerevisiae deletion strains, locus YNR049C, strain mso1, stronger effect = lower value 0.998 | S. cerevisiae deletion strains, locus YNR052C, strain pop2, stronger effect = lower value 0.98 | S. cerevisiae deletion strains, locus YOL006C, strain TOP1, stronger effect = lower value 1.02 | S. cerevisiae deletion strains, locus YOL012C, strain htz1 0.758 | S. cerevisiae deletion strains, locus YOL147C, strain pex11, stronger effect = lower value 0.975 | S. cerevisiae deletion strains, locus YOR001W, strain rrp6, stronger effect = lower value 0.965 | S. cerevisiae deletion strains, locus YOR061W, strain CKA2, stronger effect = lower value 0.987 | S. cerevisiae deletion strains, locus YOR069W, strain VPS5, stronger effect = lower value 0.989 | S. cerevisiae deletion strains, locus YOR070C, strain gyp1, stronger effect = lower value 1 | S. cerevisiae deletion strains, locus YOR080W, strain dia2, stronger effect = lower value 0.983 | S. cerevisiae deletion strains, locus YOR083W, strain WHI5, stronger effect = lower value 0.956 | S. cerevisiae deletion strains, locus YOR106W, strain vam3, stronger effect = lower value 0.979 | S. cerevisiae deletion strains, locus YOR136W, strain idh2, stronger effect = lower value 0.982 | S. cerevisiae deletion strains, locus YOR144C, strain elg1, stronger effect = lower value 0.979 | S. cerevisiae deletion strains, locus YOR184W, strain ser1, stronger effect = lower value 0.985 | S. cerevisiae deletion strains, locus YOR231W, strain MKK1, stronger effect = lower value 0.963 | S. cerevisiae deletion strains, locus YOR265W, strain rbl2, stronger effect = lower value 0.988 | S. cerevisiae deletion strains, locus YOR270C, strain vph1, stronger effect = lower value 0.965 | S. cerevisiae deletion strains, locus YOR290C, strain snf2, stronger effect = lower value 1.01 | S. cerevisiae deletion strains, locus YOR316C, strain cot1, stronger effect = lower value 0.97 | S. cerevisiae deletion strains, locus YPL051W, strain arl3, stronger effect = lower value 0.987 | S. cerevisiae deletion strains, locus YPL078C, strain atp4, stronger effect = lower value 0.945 | S. cerevisiae deletion strains, locus YPL106C, strain sse1, stronger effect = lower value 1 | S. cerevisiae deletion strains, locus YPL240C, strain hsp82, stronger effect = lower value 0.978 | S. cerevisiae deletion strains, locus YPL256C, strain CLN2, stronger effect = lower value 1.02 | S. cerevisiae deletion strains, locus YPR119W, strain clb2, stronger effect = lower value 0.981 | S. cerevisiae deletion strains, locus YPR141C, strain kar3, stronger effect = lower value 0.978 | S. cerevisiae deletion strains, locus YPR163C, strain tif3, stronger effect = lower value 0.974 | S. cerevisiae deletion strains, locus YPR167C, strain met16, stronger effect = lower value 0.978 | S. cerevisiae deletion strains, strain wtn01, stronger effect = lower value 0.964 | S. cerevisiae strains, strain wild type, stronger effect = lower value 0.996

Source: PubChem BioAssay AID1159580 (chemical genetic matrix, 2015)
